Twelve compounds from PubChem BioAssay (NCATS) can be followed below.

Test [1] deals with TAB165. Description: qHTS profiling for inhibitors of Plasmodium falciparum proliferation (AID 504749).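 Also: 0% = DMSO vehicle and full inhibition = artemisinin control; nearly all actives have a fitted effect of over 60% in size.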 To be noted: P. falciparum in erythrocytes, SYBR Green DNA, 72 h; series mostly up to 28.7 µM. Summed up:
(§1)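 P. falciparum-infected erythrocytes (0.3% parasitemia, 2.5% hematocrit final) were exposed to compounds for 72 h at 37 C in 5% CO2, then lysed with SYBR Green buffer overnight at room temperature; parasite DNA fluorescence was normalized to artemisinin and DMSO controls.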
In general terms: Quantitative high-throughput screening tests each substance at several concentrations.

The subject of test [2] is W2. Described as above. As to conditions: P. falciparum in erythrocytes, SYBR Green DNA, 72 h; series mostly up to 28.7 µM. In short, it runs like this: as §1
Test [3] deals with CRL-7250. Put plainly: Cytotoxic Profiling of Annotated Libraries Using Quantitative High-Throughput Screening (AID 1296008). Also: nearly all actives have a fitted effect of over 60% in size. As to max response: % is scaled to controls: 0 for no effect and ±100 for the full control effect. As to conditions: Five cell lines viability, CellTiter-Glo ATP luminescence, 48-72 h; max response: active compounds read low. In short, it runs like this: (§2)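 Compounds were pin-transferred onto cells and incubated 48 or 72 hr at 37 degree Celsius, 95% humidity. CellTiter-Glo was added, plates sat 10 min at room temperature, then ATP-coupled luminescence was imaged as the viability read-out.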
Background: In ATP-based viability assays light output follows the ATP content of the culture.

Test [4] has as its system HEK293. The test is described as above. To be noted: Five cell lines viability, CellTiter-Glo ATP luminescence, 48-72 h; max response: active compounds read low. In short, it runs like this:
as §2

The subject of test [5] is HaCat. Described as above. To be noted: Five cell lines viability, CellTiter-Glo ATP luminescence, 48-72 h; max response: active compounds read low. Summed up: as §2
In test [6] the test system is NIH3T3. The description is as above. As to conditions: Five cell lines viability, CellTiter-Glo ATP luminescence, 48-72 h; max response: active compounds read low. Summed up: as §2
For test [7], the system named is MCC-13. Put plainly: qHTS assay to identify novel small-molecules to repurpose for Merkel cell carcinoma treatment (AID 1296009). Also: nearly all actives have a fitted effect of over 60% in size. Also: potency is read from the fitted curve at half-maximal effect. To be noted: MCC and control cell lines, CellTiter-Glo viability, 72 h; series mostly up to 46 µM. Summed up:
(§3)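 Cells exposed to NPC (8-point) and MIPE (11-point) compound dilutions for 72 hr at 37 degree celsius; viability read by CellTiter-Glo luminescence, normalized to no-cell and DMSO in-plate controls.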

In test [8] the test system is MCC-26. The description is as above. To be noted: MCC and control cell lines, CellTiter-Glo viability, 72 h; series mostly up to 46 µM. Summed up:
as §3

The test system of test [9] is MKL-1. The test is described as above. As to conditions: MCC and control cell lines, CellTiter-Glo viability, 72 h; series mostly up to 46 µM. In short, it runs like this: as §3
Test [10] deals with MKL-2. Described as above. As to conditions: MCC and control cell lines, CellTiter-Glo viability, 72 h; series mostly up to 46 µM. In short, it runs like this: as §3
Test [11] has as its system UISO. The description is as above. To be noted: MCC and control cell lines, CellTiter-Glo viability, 72 h; series mostly up to 46 µM. In short, it runs like this: as §3
In test [12] the test system is WaGa. The description is as above. To be noted: MCC and control cell lines, CellTiter-Glo viability, 72 h; series mostly up to 46 µM. In short, it runs like this: as §3
The test system of test [13] is C33A. Put plainly: Primary qHTS to identify gynecologic anti-cancer compounds using libraries of approved drugs and bioactive compounds (AID 1345084). Also: % is scaled to controls: 0 for no effect and ±100 for the full control effect; nearly all actives have a fitted effect of over 55% in size. To be noted: Gynecologic cancer cell panel viability, ATPlite luminescence, 48 h; series mostly up to 57.5 µM. Summed up: (§4)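 Luminescence from the ATPlite ATP-monitoring reagent indicates viable cell number; lower signal means cytotoxicity. Cells received compound 16 h after seeding and were exposed for 48 h across five concentrations.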

Test [14] deals with CAOV3. Described as above. To be noted: Gynecologic cancer cell panel viability, ATPlite luminescence, 48 h; series mostly up to 57.5 µM. In short, it runs like this:
as §4

The test system of test [15] is CASKI. The description is as above. To be noted: Gynecologic cancer cell panel viability, ATPlite luminescence, 48 h; series mostly up to 57.5 µM. In short, it runs like this: as §4
The subject of test [16] is Es-2. The test is described as above. As to conditions: Gynecologic cancer cell panel viability, ATPlite luminescence, 48 h; series mostly up to 57.5 µM. Summed up:
as §4

The subject of test [17] is KB-3-1. Description: Cytotoxic Profiling of Annotated Libraries Using Quantitative High-Throughput Screening (AID 1296008). Also: nearly all actives have a fitted effect of over 60% in size. As to max response: % is scaled to controls: 0 for no effect and ±100 for the full control effect. To be noted: Five cell lines viability, CellTiter-Glo ATP luminescence, 48-72 h; max response: active compounds read low. In short, it runs like this:
as §2

Test [18] relates to HACAT. Description: qHTS assay to identify novel small-molecules to repurpose for Merkel cell carcinoma treatment (AID 1296009). Also: nearly all actives have a fitted effect of over 60% in size. Also: potency is read from the fitted curve at half-maximal effect. To be noted: MCC and control cell lines, CellTiter-Glo viability, 72 h; at 44.8 µM (top of the series) unless noted. Summed up: as §3
Test [19] relates to HEK293T. The test is described as above. As to conditions: MCC and control cell lines, CellTiter-Glo viability, 72 h; at 44.8 µM (top of the series) unless noted. Summed up:
as §3

In test [20] the test system is NIH3T3. The description is as above. As to conditions: MCC and control cell lines, CellTiter-Glo viability, 72 h; at 44.8 µM (top of the series) unless noted. In short, it runs like this:
as §3

“And” between values parts separate entries of the source, which are not always exact repeats. Identical values can stand only once. Results filed as inconclusive are left out. Values without a mark were called inactive. The source made the active and inactive calls. Calls follow the shape of the dose curve; as a rule, active = well fitted curve in the direction sought with a large enough effect; inconclusive = small, poorly fitted or top-dose-only effect, or another doubt; inactive = no such curve, though single readings can be large; an effect the other way counts as inactive or inconclusive.

For `COc1ccc2c(c1)C(=O)N(CCc1ccc(S(=O)(=O)NC(=O)NC3CCCCC3)cc1)C(=O)C2(C)C`, the Potency entry in test [1], in test [2], in test [7], in test [8], in test [9] and in [10] was “inactive” in each case. For the same compound, the Potency entry in test [11], in [12], in test [13], in [14], in [15] and in test [16] was “inactive” in each case. Further, the max response in [3] was 2.02% and -12.3%; in test [4], -11%; in [5] it was 4.11%; in test [6] it was -19.1% and -11.5%.

`Cc1cc2nc3c(=O)[nH]c(=O)nc-3n(C[C@H](O)[C@H](O)[C@H](O)CO)c2cc1C`: in test [3], the result was inactive. In addition, the max response in [4] was -5.47%; in test [5], -19.1%; in test [17], -1.52% and 0.485%; in test [6] it was 4.08%. Further, the Potency entry in test [7], in [9], in test [10], in [11], in test [12] and in test [13] was “inactive” each time. The Potency result in test [15] and in [16] was “inactive” in each case.

As to `CC(C)(C)NCC(O)COc1ccc(NC(=O)NC2CCCCC2)cc1` (stereo not given), the Potency entry in test [1], in test [2], in test [7], in test [8], in test [9] and in test [10] was “inactive” in each case. Besides, the Potency result in [11], in [12], in test [13], in test [14], in test [15] and in test [16] was “inactive” each time. Moreover, the compound was classed as inactive in test [3], in test [4], in test [5], in [6], in test [18] and in test [19]. In addition, the call in test [20] was inactive.

Regarding `Oc1cn2c(n1)Nc1ccc(Cl)c(Cl)c1C2`, the Potency entry in [1], in test [2], in [7], in test [8], in [9] and in test [10] was “inactive” throughout. Besides, the Potency result in test [11], in test [12], in test [13], in [14], in test [15] and in test [16] was “inactive” throughout. Moreover, the result in test [3], in test [4], in [5] and in test [6] was inactive. The outcome in test [18], in test [19] and in [20] was “inactive [at 17.4 µM]” in each case.

`COC(=O)C1=C(C)NC(C)=C(C(=O)OC)C1c1ccccc1[N+](=O)[O-]`: the Potency entry in test [1], in [2], in test [7], in test [8], in test [13] and in [14] was “inactive” throughout. The Potency result in [15] and in [16] was “inactive” throughout. Moreover, the values for the max response in test [3], in test [4] and in test [5] were -7.51%, -14.4% and -2.57%, respectively. Besides, the Potency in test [10] is 23.7 µM (active).

As to `CCOC(=O)c1ccc(O)cc1`, the Potency result in [1], in test [2], in test [7], in test [9], in test [10] and in test [11] was “inactive” throughout. For the same compound, the Potency result in test [12], in [13], in test [14], in [15] and in test [16] was “inactive” throughout. For the same compound, the figures for the max response in test [3] and in [5] were -1.17% and -1.41%, respectively. Further, the compound was called inactive in [4], in test [6], in test [19] and in test [20].

In the case of `O=Cc1ccccc1C=O`, the Potency result in test [1], in test [2], in [7], in test [9], in test [10] and in test [11] was “inactive” throughout. Moreover, the Potency entry in test [12], in test [13], in test [14], in test [15] and in test [16] was “inactive” throughout. Further, the figures for the max response in test [3] and in [5] were -8.99% and 3.01%, respectively. The compound was called inactive in test [4], in test [6], in test [19] and in test [20].

Consider `Cn1cc[nH]c1=S`, for which, in test [3], the max response is 4.5%. Further, the compound was called inactive in test [4], in [5], in [6], in [18], in test [19] and in test [20]. Besides, the Potency entry in [7], in test [8], in test [9], in [10], in test [11] and in test [12] was “inactive” throughout. For the same compound, the Potency entry in test [13], in test [14], in test [15] and in test [16] was “inactive” throughout.

`CC(COc1ccccc1)NC(C)C(O)c1ccc(O)cc1` (stereo not given): the max response in [3] is -14.7%; in [5], -5.97%. In addition, the compound was classed as inactive in [4], in [6], in [19] and in test [20]. The Potency result in test [7], in test [8], in [9], in test [10], in test [11] and in [12] was “inactive” in each case. Moreover, the Potency entry in test [13], in [15] and in test [16] was “inactive” each time.

On to `CCCc1c(OCCCCc2nn[nH]n2)ccc(C(C)=O)c1O`, for which the Potency entry in test [1], in test [7], in test [8], in test [9], in test [10] and in test [11] was “inactive” in each case. In addition, the Potency entry in [12], in test [13], in [14], in test [15] and in test [16] was “inactive” each time. In addition, the max response in test [3] is -1.12%; in test [6], 2.45%. For the same compound, the call in test [4], in [5], in test [18] and in test [19] was inactive.

Consider `CC12CCC(CC1)C(C)(C)O2`, for which the Potency result in [1], in test [2], in [7], in test [9], in [10] and in test [11] was “inactive” in each case. Also, the Potency result in test [12], in test [13], in test [14], in test [15] and in [16] was “inactive” throughout. Further, the results for the max response in test [3] and in test [5] were 3.08% and -2.38%, respectively. The outcome in [4], in test [6], in test [19] and in test [20] was inactive.

Take `CN(N=O)C(=O)N[C@@H]1[C@@H](O)[C@H](O)[C@@H](CO)O[C@@H]1O`: the result in test [3], in test [4], in [5], in test [6], in [18] and in test [19] was inactive. Further, the call in test [20] was inactive. Besides, the Potency entry in test [7], in test [9], in test [10], in test [11], in test [12] and in test [13] was “inactive” throughout. Further, the Potency entry in test [14], in test [15] and in test [16] was “inactive” throughout.
